Compounds without any hit were thinned out: in the full panel of roughly 83,000, 20% have a hit.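 For each line, cells grew in 96-well plates with the test compound present at a single concentration for 48 hours.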 Values without a mark were called inactive. The source made the active and inactive calls. The calls were made as follows: active = growth percent below 10; inactive = the rest.

The subject of the first assay is NCI-H322M lung. In words: NCI-60 one-dose screen, 48 h (100 = growth as untreated, 0 = no growth, -100 = all killed). The settings on record: 10 µM unless noted.
For the compound `C[C@]12O[C@H](C[C@]1(O)CO)n1c3ccccc3c3c4c(c5c6ccccc6n2c5c31)CNC4=O`, the growth is -32.1% (active).

Take `CSc1nc2ncnc(SC)c2[nH]1`: the growth was 101%.

Consider `CCc1nc2cc(/C=C/C(=O)NO)ccc2c(=O)n1CCc1ccc(OC)cc1`, for which the growth was 29.9%.

On to `COC(=O)[C@H](Cc1ccc(O)cc1)NC(=O)[C@@H](OC)[C@@H]1Cc2cc3cc(OC4CC(OC5CC(O)C(O)C(C)O5)C(O)C(C)O4)c(C)c(O)c3c(O)c2C(=O)[C@H]1OC1CC(OC2CC(OC3CC(C)(O)C(O)C(C)O3)C(O)C(C)O2)C(O)C(C)O1` (stereo partly drawn), for which the growth is 11.1%.

`Nc1ccc(S(=O)(=O)O)c2cc(S(=O)(=O)O)cc(O)c12`: the growth is 117%.

For `COc1cc(-c2nc(C(=O)NCC(=O)O)nn2-c2ccc(Cl)cc2)cc(OC)c1OC`, the growth is 102%.

As to `Cc1ccc(NC(=O)c2ccc(CN3CC[C@H](N(C)C)C3)c(C(F)(F)F)c2)cc1Nc1nccc(-c2cncnc2)n1`, the growth is 26.2%.

Regarding `Cc1cc(Oc2ccccc2)ccc1Nc1ncnc2ccc(-c3cnc(Cl)c(NS(C)(=O)=O)c3)cc12`, the growth is 0.949% (active).

Regarding `COc1ccc(-n2c(=O)c3ccccc3n(Cc3ccc(C(=O)NO)cc3)c2=O)cc1`, the growth is 38.4%.

Regarding `N#CC1(C#N)C(c2cccs2)NC(c2cccs2)C1(C#N)C#N` (stereo not drawn), the growth was 98%.

For the compound `CC(C)[C@@H]1CC[C@]2(CO2)[C@@H]2C(=O)OCC(C(=O)O)=C[C@H]21`, the growth was 8.82% (active).

For the compound `O=C(NO)c1ccc(Cn2c(=O)n(CCc3ccccc3)c(=O)c3ccccc32)cc1`, the growth was 43.7%.

In the case of `CNC(=O)c1cc(Oc2ccc(NC(=O)Nc3ccc(Cl)c(C(F)(F)F)c3)c(F)c2)ccn1`, the growth is -13.4% (active).

`COc1cc2c3c(c1)nc(C)n3CCC2`: the growth is 108%.

`Cc1sc2c(c1C)c(=O)nc1c(-c3nc4ccccc4s3)n[nH]n12`: the growth was 96.2%.

Turning to `CC(=O)CC1CCCC1c1ccc2ccccc2c1` (stereo not drawn), the growth is 96.2%.

`CCn1cc(-c2ccnc3[nH]c(-c4cccc(CN(C)C)c4)cc23)c(-c2ccc(NC(=O)N(C)C)cc2)n1`: the growth was 38.7%.

On to `N[C@@H]1CCCN(c2c(/C=C3\SC(=O)NC3=O)cccc2-c2ccccc2)C1`, for which the growth is 64.3%.

For the compound `Brc1ccc([I+]c2ccc(Br)cc2)cc1`, the growth was 48.1%.

Take `O=C(NC[C@H](O)CO)c1ccncc1Nc1ccc(I)cc1F`: the growth was 19.8%.

For the compound `N#Cc1c(NC(=O)c2ccco2)[n+]([O-])c2cc(F)c(F)cc2[n+]1[O-]`, the growth was 103%.

As to `COc1cc2ncnc(Oc3cccc(NC(=O)Nc4cc(C(C)(C)C(F)(F)F)on4)c3)c2cc1OC`, the growth is 1.62% (active).

In the case of `O=C(c1ccc(/C=C/c2n[nH]c3ccccc23)cc1)N1CCNCC1`, the growth is 33.5%.

For `N#CC(C#N)=NO`, the growth is 92.1%.

Turning to `CN1CCC(COc2cnc(-c3cccc(Cn4nc(-c5cccc(C#N)c5)ccc4=O)c3)nc2)CC1`, the growth is 88.7%.

For the compound `CC(C)OP(=O)(CCC(=O)c1c[nH]c2ccccc12)OC(C)C`, the growth was 103%.

`COc1cc(NCCN(CC(C)C)CC(C)C)c2ncc(C)cc2c1`: the growth was 82.9%.

Consider `O=c1sn(-c2cccc3ccccc23)c(=O)n1Cc1ccccc1`, for which the growth is 102%.

As to `Cc1cc2c(F)c(Oc3ncnn4cc(OC[C@@H](C)OC(=O)[C@H](C)N)c(C)c34)ccc2[nH]1`, the growth was 41.1%.

Take `CCCCN1C(=O)c2cccc3c(-c4ccc5c(c4)ncn5C4CCCCC4)ccc(c23)C1=O`: the growth is 101%.

`C=CC(=O)Nc1cc2c(Nc3ccc(F)c(Cl)c3)ncnc2cc1OCCCN1CCOCC1`: the growth was -15.2% (active).

Consider `CCN(CC)CCCC(C)Nc1cc(-c2ccc(C(F)(F)F)cc2)c(C#N)c2nc3ccccc3n12` (stereo not drawn), for which the growth is 38.9%.

Take `C=CC(=O)Nc1cc(Nc2nccc(-c3cn(C)c4ccccc34)n2)c(OC)cc1N(C)CCN(C)C`: the growth was -5.77% (active).

Regarding `O=C(Nc1cnn2ccc(N3CCC[C@@H]3c3cc(F)ccc3F)nc12)N1CC[C@H](O)C1`, the growth was 104%.

Regarding `S=C(NCc1ccc2c(c1)OCO2)N1CCN(c2ncnc3c2oc2ccccc23)CC1`, the growth was 35.3%.

Turning to `O=C(NOC[C@H](O)CO)c1ccc(F)c(F)c1Nc1ccc(I)cc1F`, the growth was 12.3%.

Take `CC(=O)Oc1ccccc1C(=O)N=C1[Se]CCN1C(=O)c1ccccc1OC(C)=O`: the growth is -21.7% (active).

In the case of `COC(=O)CCCNc1c(-c2c(O)c(O)cc3c(O)c(-c4c(C)cc5c(-c6nc7ccccn7c6NCCCC(=O)OC)c(O)c(O)cc5c4O)c(C)cc23)nc2ccccn12`, the growth is 93.2%.

Regarding `O=C(CNc1nc(-c2ccc(Cl)cc2)cs1)Nc1ccc(-c2nc3ccccc3s2)cc1`, the growth is 91.6%.

Another assay has as its system HOP-62 NSCLC. Described as above. The settings on record: 10 µM unless noted.
With `C[C@]12O[C@H](C[C@]1(O)CO)n1c3ccccc3c3c4c(c5c6ccccc6n2c5c31)CNC4=O`, the growth was -63% (active).

As for `CSc1nc2ncnc(SC)c2[nH]1`, the growth is 77.8%.

Turning to `CCc1nc2cc(/C=C/C(=O)NO)ccc2c(=O)n1CCc1ccc(OC)cc1`, the growth was 16.6%.

On to `COC(=O)[C@H](Cc1ccc(O)cc1)NC(=O)[C@@H](OC)[C@@H]1Cc2cc3cc(OC4CC(OC5CC(O)C(O)C(C)O5)C(O)C(C)O4)c(C)c(O)c3c(O)c2C(=O)[C@H]1OC1CC(OC2CC(OC3CC(C)(O)C(O)C(C)O3)C(O)C(C)O2)C(O)C(C)O1` (stereo partly drawn), for which the growth was 19.3%.

With `Nc1ccc(S(=O)(=O)O)c2cc(S(=O)(=O)O)cc(O)c12`, the growth was 107%.

With `COc1cc(-c2nc(C(=O)NCC(=O)O)nn2-c2ccc(Cl)cc2)cc(OC)c1OC`, the growth was 104%.

`Cc1ccc(NC(=O)c2ccc(CN3CC[C@H](N(C)C)C3)c(C(F)(F)F)c2)cc1Nc1nccc(-c2cncnc2)n1`: the growth was -0.939% (active).

As to `Cc1cc(Oc2ccccc2)ccc1Nc1ncnc2ccc(-c3cnc(Cl)c(NS(C)(=O)=O)c3)cc12`, the growth was 28.2%.

For the compound `COc1ccc(-n2c(=O)c3ccccc3n(Cc3ccc(C(=O)NO)cc3)c2=O)cc1`, the growth was 25.8%.

Regarding `N#CC1(C#N)C(c2cccs2)NC(c2cccs2)C1(C#N)C#N` (stereo not drawn), the growth is 95%.

As for `CC(C)[C@@H]1CC[C@]2(CO2)[C@@H]2C(=O)OCC(C(=O)O)=C[C@H]21`, the growth is 5.26% (active).

Regarding `O=C(NO)c1ccc(Cn2c(=O)n(CCc3ccccc3)c(=O)c3ccccc32)cc1`, the growth is 31.1%.

Consider `CNC(=O)c1cc(Oc2ccc(NC(=O)Nc3ccc(Cl)c(C(F)(F)F)c3)c(F)c2)ccn1`, for which the growth is -48.1% (active).

For the compound `COc1cc2c3c(c1)nc(C)n3CCC2`, the growth was 90.7%.

As to `Cc1sc2c(c1C)c(=O)nc1c(-c3nc4ccccc4s3)n[nH]n12`, the growth is 90.1%.

As to `CC(=O)CC1CCCC1c1ccc2ccccc2c1` (stereo not drawn), the growth was 96.6%.

As for `CCn1cc(-c2ccnc3[nH]c(-c4cccc(CN(C)C)c4)cc23)c(-c2ccc(NC(=O)N(C)C)cc2)n1`, the growth was 15%.

Take `N[C@@H]1CCCN(c2c(/C=C3\SC(=O)NC3=O)cccc2-c2ccccc2)C1`: the growth is 1.79% (active).

`Brc1ccc([I+]c2ccc(Br)cc2)cc1`: the growth was -83% (active).

On to `O=C(NC[C@H](O)CO)c1ccncc1Nc1ccc(I)cc1F`, for which the growth is 23.7%.

`N#Cc1c(NC(=O)c2ccco2)[n+]([O-])c2cc(F)c(F)cc2[n+]1[O-]`: the growth is 120%.

As for `COc1cc2ncnc(Oc3cccc(NC(=O)Nc4cc(C(C)(C)C(F)(F)F)on4)c3)c2cc1OC`, the growth is 37.1%.

`O=C(c1ccc(/C=C/c2n[nH]c3ccccc23)cc1)N1CCNCC1`: the growth was 16.5%.

In the case of `N#CC(C#N)=NO`, the growth is 85.8%.

In the case of `CN1CCC(COc2cnc(-c3cccc(Cn4nc(-c5cccc(C#N)c5)ccc4=O)c3)nc2)CC1`, the growth was 45.7%.

Consider `CC(C)OP(=O)(CCC(=O)c1c[nH]c2ccccc12)OC(C)C`, for which the growth is 88.1%.

For the compound `COc1cc(NCCN(CC(C)C)CC(C)C)c2ncc(C)cc2c1`, the growth was 51.5%.

On to `O=c1sn(-c2cccc3ccccc23)c(=O)n1Cc1ccccc1`, for which the growth was 76.6%.

Turning to `Cc1cc2c(F)c(Oc3ncnn4cc(OC[C@@H](C)OC(=O)[C@H](C)N)c(C)c34)ccc2[nH]1`, the growth was 34.8%.

With `CCCCN1C(=O)c2cccc3c(-c4ccc5c(c4)ncn5C4CCCCC4)ccc(c23)C1=O`, the growth is 85.2%.

For `C=CC(=O)Nc1cc2c(Nc3ccc(F)c(Cl)c3)ncnc2cc1OCCCN1CCOCC1`, the growth is 12.1%.

`CCN(CC)CCCC(C)Nc1cc(-c2ccc(C(F)(F)F)cc2)c(C#N)c2nc3ccccc3n12` (stereo not drawn): the growth was 6.94% (active).

For the compound `C=CC(=O)Nc1cc(Nc2nccc(-c3cn(C)c4ccccc34)n2)c(OC)cc1N(C)CCN(C)C`, the growth was -23.9% (active).

For the compound `O=C(Nc1cnn2ccc(N3CCC[C@@H]3c3cc(F)ccc3F)nc12)N1CC[C@H](O)C1`, the growth is 71.8%.

As to `S=C(NCc1ccc2c(c1)OCO2)N1CCN(c2ncnc3c2oc2ccccc23)CC1`, the growth is 30.7%.

For `O=C(NOC[C@H](O)CO)c1ccc(F)c(F)c1Nc1ccc(I)cc1F`, the growth is 27.7%.

Turning to `CC(=O)Oc1ccccc1C(=O)N=C1[Se]CCN1C(=O)c1ccccc1OC(C)=O`, the growth is -48.1% (active).

Turning to `COC(=O)CCCNc1c(-c2c(O)c(O)cc3c(O)c(-c4c(C)cc5c(-c6nc7ccccn7c6NCCCC(=O)OC)c(O)c(O)cc5c4O)c(C)cc23)nc2ccccn12`, the growth is 37.1%.

Consider `O=C(CNc1nc(-c2ccc(Cl)cc2)cs1)Nc1ccc(-c2nc3ccccc3s2)cc1`, for which the growth is 106%.

Source of the values: PubChem BioAssay (NCI).
